Measurements reported in PubChem BioAssay AID2553 (Johns Hopkins Ion Channel Center, 2010).
The whole screen tested about 310,000 compounds, of which about 3,300 (1.1%) were called active.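 Rule for the calls: active = B-score under library mean minus 3 SD, initial fluorescence not abnormally high, positive integrated signal ratio; inactive = the rest.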 This excerpt belongs to a sample that is enriched for actives.

Target: Short transient receptor potential channel 6 (Mus musculus) (UniProt Q61143)
Sequence (Q61143 whole entry, looked up): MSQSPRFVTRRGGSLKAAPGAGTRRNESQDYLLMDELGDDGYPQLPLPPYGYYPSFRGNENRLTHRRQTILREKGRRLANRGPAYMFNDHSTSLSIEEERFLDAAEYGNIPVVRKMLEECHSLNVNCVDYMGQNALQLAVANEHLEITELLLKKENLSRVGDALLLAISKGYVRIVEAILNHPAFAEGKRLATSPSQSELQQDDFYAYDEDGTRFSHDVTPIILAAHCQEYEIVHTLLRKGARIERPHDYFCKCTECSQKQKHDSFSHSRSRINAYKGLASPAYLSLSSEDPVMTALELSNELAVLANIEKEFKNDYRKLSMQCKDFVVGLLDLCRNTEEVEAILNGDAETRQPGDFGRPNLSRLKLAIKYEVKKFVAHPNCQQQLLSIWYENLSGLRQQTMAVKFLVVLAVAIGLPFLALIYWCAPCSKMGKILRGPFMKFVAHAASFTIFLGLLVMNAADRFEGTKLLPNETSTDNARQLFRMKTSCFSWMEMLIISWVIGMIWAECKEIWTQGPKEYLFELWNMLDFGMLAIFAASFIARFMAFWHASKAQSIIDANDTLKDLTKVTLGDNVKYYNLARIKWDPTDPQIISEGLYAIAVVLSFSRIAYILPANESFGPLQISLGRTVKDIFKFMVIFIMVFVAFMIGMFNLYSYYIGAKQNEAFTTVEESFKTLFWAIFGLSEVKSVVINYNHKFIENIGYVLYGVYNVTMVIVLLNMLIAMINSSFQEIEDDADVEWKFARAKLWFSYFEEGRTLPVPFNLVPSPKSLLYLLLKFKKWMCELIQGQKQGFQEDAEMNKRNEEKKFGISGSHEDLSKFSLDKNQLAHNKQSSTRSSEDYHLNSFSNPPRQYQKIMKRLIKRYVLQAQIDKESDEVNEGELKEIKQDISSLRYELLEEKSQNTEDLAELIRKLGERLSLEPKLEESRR
Test: mouse TRPC6 channel inhibitors, primary screen, cell-based, HEK293, membrane potential dye (AID 2553);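 for B-score: B-score derived from integrated fluorescence ratio over the kinetic read; more negative B-score means stronger inhibition of depolarization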
Details: ACh-evoked depolarization, at 10 µM; stronger effect = lower value

Compound	B-score
O=C(N/N=C\c1cccnc1)c1cc(-c2ccccc2)nc2c(Cl)cccc12	inactive
COc1ccc(C(=O)N2CCc3cc(OC)c(OC)cc3C2c2cccc([N+](=O)[O-])c2)cc1 (stereo not given)	inactive
COc1ccc(/C=C/CN2CCCC(C(=O)c3cc(F)ccc3F)C2)cc1 (stereo not given)	inactive
CCc1ccc(C(=O)NNC(=O)C2CCN(c3ncnc4sc(C)c(C)c34)CC2)cc1	inactive
CCCCN=C(N)/C(C(=O)OCC)=C(\O)c1ccc(OC)cc1	inactive
CCCCC(=O)Nc1ccc(C(=O)NCCCn2ccnc2)cc1	inactive
N=c1c2c(-c3ccccc3)c(-c3ccccc3)n(Cc3ccccc3)c2ncn1CCCO	-7.35 (active)
CCOC(=O)N1CCC(O)(c2cc(C)c(C)cc2C)CC1	-9.52 (active)
COc1cc(CNC2CCCCC2)c(Br)cc1OC1CCCC1	inactive
O=C(Nc1cccc(Cl)c1)c1cc([N+](=O)[O-])ccc1N1CCN(CCO)CC1	inactive
Cc1cccc(-[n+]2c(-c3cccc(Br)c3)[nH]c3nc4ccccc4nc32)c1	-6.45 (active)
C=C(C)Cn1c(C)cc(C)c(S(=O)(=O)c2ccccc2C)c1=O	inactive
Cc1ccc2c(c1)N(CC(=O)N1CCCC(C)C1)C(=O)CO2 (stereo not given)	inactive
COc1ccc(CN2C3CCCC2CC(NC(=O)c2cccc(F)c2)C3)cc1 (stereo not given)	inactive
Cc1cccc(NC(=S)NCCN(C2CCCCC2)C2CCCC2)c1	-5.75 (active)
C=CCOc1ccc(/C=C/C(=O)OCC(=O)NC2CCCCCC2)cc1	inactive
C=C(C)c1cccc(C(C)(C)NC(=O)NCCN(CC)CC)c1	-8.39 (active)
O=C(CCN1CCCCC1)N=Nc1c(O)[nH]c2ccccc12	inactive
Cc1cc(OCC(=O)N(C)c2c(N)n(Cc3ccccc3)c(=O)[nH]c2=O)c(C(C)C)cc1Cl	inactive
Cc1cc(Nc2ccc(Cl)cc2)nc(N2CCOCC2)n1	inactive
O=C(OCCN1C(=O)c2ccccc2C1=O)Oc1ccccc1	inactive
Cc1nc(C(=O)Nc2ccc(Cl)cc2)sc1C1(C)CC(c2ccccc2)=NO1 (stereo not given)	inactive
Oc1ccccc1-c1cc(-c2ccc(Cl)cc2)n[nH]1	inactive
Cc1ccccc1-n1nc(C)c2c1N=C1C(Cl)=CC(Cl)=CN1C2c1ccc(C(=O)O)cc1 (stereo not given)	inactive
COc1cc([N+](=O)[O-])cc([N+](=O)[O-])c1NC(=O)N1CCOCC1	inactive
Cc1ccc(C(=O)N2CC(=O)Nc3ccc(F)cc3C2c2ccc(F)cc2)cc1 (stereo not given)	inactive
CCN(CC)c1ccc2cc(C(N)=O)/c(=N\NC(=O)c3ccncc3)oc2c1	-7.68 (active)

Compound	B-score
Cc1ccc2[nH]cc(CCNC(=O)C3CCCCC3)c2c1	inactive
CCOc1nc(NCCN2CCOCC2)nc(Nc2ccc(C)cc2)n1	-5.49 (active)
O=C(CNCc1ccco1)Nc1cc(S(=O)(=O)N2CCOCC2)ccc1N1CCCC1	inactive
C=CCNC(=O)c1ccccc1NC(=O)c1ccc(Cl)c(S(=O)(=O)Nc2cccc(C)c2C)c1	inactive
CN1CCN(C(=O)N2c3ccccc3CCc3ccccc32)CC1	-6.16 (active)
O=C(Nc1ccc(Br)cc1F)C1CC(=O)N(C2CCCCC2)C1 (stereo not given)	inactive
CN1CCN(C(=O)c2ccc(NS(=O)(=O)c3ccccc3)cc2)CC1	inactive
CN(Cc1cccc2ncccc12)C(=O)CC1C(=O)NCCN1Cc1ccc(F)cc1 (stereo not given)	inactive
CC(C)c1ccc(NC(=O)Cn2ncc3ccccc32)cc1	-5.5 (active)
Cc1csc2ncc(C(=O)N(Cc3ccccc3)c3ccccn3)c(=O)n12	inactive
CCc1nc(NCCO)c(C#N)c2c1CCCC2	inactive
CCN1C(=S)N[C@@H](CCc2ccccc2)[C@H](C(=O)OC)[C@H]1C	inactive
CCC(C)(C)NC(=O)CN(C(=O)CCC(=O)Nc1cc(C)ccn1)c1ccc2c(c1)OCCO2	inactive
O=C(NCCO)C(=O)NCC(c1ccc2c(c1)OCO2)N1CCN(c2ccc(F)cc2)CC1 (stereo not given)	inactive
NS(=O)(=O)c1ccc(CCNC(=O)CCCn2c(SCC(=O)N3CCCC3)nc3ccsc3c2=O)cc1	inactive
CCc1ccc2nc(N(CCCN(C)C)C(=O)c3ccc4c(c3)OCCO4)sc2c1	-6.22 (active)
CCOc1cccc(/C=N/NC(=S)NCCN2CCOCC2)c1O	inactive
COc1ccc(NC(=O)CN(C)C(=O)c2ccc(NC3CC3)c([N+](=O)[O-])c2)cc1	inactive
COc1ccc([C@@H]2[C@@H]3C(=O)N(C(C)(C)C)C(=O)[C@@H]3[C@]3(Cc4ccccc4)C(=O)N(c4cccc(Br)c4)C(=O)N23)cc1	inactive
CC(NCc1ccccc1OC1CCCC1)c1ccccc1 (stereo not given)	-8.19 (active)
C=C(C)c1cccc(C(C)(C)NC(=O)NC2CCCC2)c1	inactive
Nc1nc(NCCCN2CCOCC2)nc(Nc2ccccc2)c1[N+](=O)[O-]	inactive
O=C(N/N=C\C1CC=CCC1)c1ccc(Br)o1 (stereo not given)	inactive
CSc1nnc(-c2ccc(C(F)(F)F)cn2)o1	inactive
Cc1nn(Cc2ccc(C(=O)N3N=C(C(F)F)CC3(O)C(F)F)cc2)c(C)c1[N+](=O)[O-] (stereo not given)	-5.19 (active)
COc1ccc(Cn2c(=O)cc(C)[nH]c2=S)cc1	inactive
Cc1cc(-n2cnc(-c3cn(C)nc3C)n2)no1	inactive

Compound	B-score
CCN(CC)CCn1cnc2c1c(=O)[nH]c(=O)n2Cc1ccccc1	inactive
COc1ccc(C)cc1S(=O)(=O)Nc1cc2c3c(c1)CCC(=O)N3CCC2	inactive
CC(=O)c1ccc(N2CCN(C(=O)C3CCN(S(=O)(=O)c4ccc5c(c4)CC(C)N5C(=O)C4CC4)CC3)CC2)cc1 (stereo not given)	inactive
Cc1ccc(S(=O)(=O)N2CCN(c3ccccc3)CC2)cc1C	inactive
Cc1ccc(S(=O)(=O)N(Cc2ccccc2)c2ccccn2)cc1[N+](=O)[O-]	inactive
N#C/C(C(=S)Nc1ccccc1)=C1/NN=C(N2CCOCC2)N1c1ccccc1	inactive
Cc1cc(C)c(S(=O)(=O)NCCCN2CCOCC2)cc1Br	inactive
OCCC1CN(Cc2ccc3nsnc3c2)CCN1C1CCCC1 (stereo not given)	-6.69 (active)
COc1nc(N=C(N)N)nc2c(C)cccc12	inactive
Cc1[nH]c2c(C(=O)N3CCCC(CCC(=O)NCc4ccccc4F)C3)cccc2c1C (stereo not given)	inactive
COc1ccc(CCn2c(=N)c(C(=O)NCC3CCCO3)cc3c(=O)n4cccc(C)c4nc32)cc1OC (stereo not given)	inactive
CC(Nc1nc(N2CCN(CCO)CC2)nc2ccccc12)c1ccccc1 (stereo not given)	inactive
CCOC(=O)C1CCN(Cc2c(C(=O)N3CCOCC3)nc3c(C)cccn23)CC1	inactive
Cc1ccccc1C(OCCN(C)C)C1CCCCC1 (stereo not given)	inactive
CCN(CC)CCNc1nc(-c2ccc(OC(F)F)cc2)c(C)s1	-6.16 (active)
CCN1CCN(c2nc(Nc3cc(OC)ccc3OC)nc(Nc3cc(OC)ccc3OC)n2)CC1	-5.02 (active)
COc1ccc(-c2cc(C(=O)N(C)Cc3ccccc3)c3ccccc3n2)cc1	inactive
Cc1nnc(SCc2ccc(C(=O)c3ccc(Cl)cc3)o2)n1-c1ccccc1	-6.02 (active)
Cc1nn(C)cc1C(=O)c1ccccc1	inactive
COc1cc2c(cc1OC)C(/C=C/c1ccco1)=NCC2	-5.37 (active)
COc1ccccc1C1SCCN1C(=O)c1ccc([N+](=O)[O-])cc1 (stereo not given)	-9.98 (active)
NC(=O)COc1ccc(/C=N/NC(=O)C2CCCN2S(=O)(=O)c2ccc(Cl)cc2)cc1 (stereo not given)	inactive
Cc1cccc(NC(=S)Nc2ccc(Cl)c(Cl)c2)c1	inactive
O=C(NCCCn1ccnc1)C(=O)NCC1OCCN1S(=O)(=O)c1cc(F)ccc1F (stereo not given)	inactive
CCc1ccccc1NC(=O)CSc1nnc([C@@H](NC(=O)OC(C)(C)C)C(C)C)o1	inactive
Cn1c(NC(=O)c2ccc3c(c2)OCO3)cc(=O)n(C)c1=O	inactive
C/C(=N\Nc1ncc(Cl)cc1Cl)c1cccs1	inactive

Compound	B-score
O=C(CCCN1C(=O)c2cccc3cccc(c23)C1=O)N1CCN(Cc2ccc3c(c2)OCO3)CC1	-6.03 (active)
COc1ccc(C(C#N)Nc2ccc(C)cc2)cc1 (stereo not given)	inactive
Cc1cccc(-c2nc(Nc3ccc(O)cc3)c3ccccc3n2)c1	inactive
Cc1nn(-c2ccc([N+](=O)[O-])cc2)c(N)c1-c1ccccc1	inactive
Cc1nc(-c2ccccc2)sc1C1(C)CC(c2cccnc2)=NO1 (stereo not given)	inactive
Cn1c(=O)cc(OCCCC(=O)N2CCN(Cc3ccc4c(c3)OCO4)CC2)c2ccccc21	inactive
Cc1ccc(NC(=O)COC(=O)CNC(=O)c2ccc(Cl)cc2Cl)cc1S(=O)(=O)N1CCOCC1	inactive
O=S(=O)(Cc1nnnn1-c1ccccc1)c1ccccc1	inactive
O=C(NCCN1CCOCC1)c1cc(-c2cccs2)nc2ccccc12	inactive
COc1ccc(C(=O)NC2CCN(C(=O)Nc3ccc(F)cc3)CC2)cc1	inactive
O=C(O)c1ccc(S(=O)(=O)N2CCOCC2)o1	inactive
Cc1ccccc1NC(=O)Nc1ccccc1N1CCCCC1	inactive
OCCN1CCN(C(=S)c2ccc(-c3ccccc3)cc2)CC1	inactive
CSCCC(NC(=O)c1ccc(=O)n(C)n1)c1nc2ccccc2[nH]1 (stereo not given)	-4.99 (active)
O=[N+]([O-])c1ccccc1/C=C/CN1CCC(O)CC1	inactive
CC(NC(=S)Nc1ccc(OC(F)F)cc1)c1ccc(F)cc1 (stereo not given)	-5.09 (active)
Cc1c(C(=O)c2cccc([N+](=O)[O-])c2)c2ccccn2c1CCC#N	inactive
CCn1c(C)cc(=O)cc1-c1ccc(Cl)cc1	inactive
CC(C)c1ccc(S(=O)(=O)N2CCN(C(=O)c3ccc(N4CCCC4)c([N+](=O)[O-])c3)CC2)cc1	inactive
CCOC(=O)N1CCN(CCC(=O)Nc2cc(OC)ccc2OC)CC1	inactive
S=C(Nc1ccc(Cl)cc1Cl)N1CCCC1	inactive
CC1=C[C@H]2Cc3cc(C)cc(C)c3S(=O)(=O)[C@@H]2C=C1	inactive
Cc1c(C(=O)N(C)CCc2cnn(C)c2)oc2c(F)cccc12	inactive
CCOc1ccc(NC(=O)CSc2nncn2C)cc1	inactive
